Data as given in PubChem BioAssay.
Activity calls are given as the source filed them.

Key:
[1] = tested on: PRMT1 (protein arginine N-methyltransferase 1); assay: PRMT1 binders on small-molecule microarrays, primary screen, biochemical, small-molecule microarray, 635 nm fluorescence (AID 1088); settings: small-molecule microarray binding, higher = more signal;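 further: binding of Prmt1 protein to compounds spotted on small-molecule microarray slides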
[2] = yeast growth modulation, basal conditions, primary screen, YJM789 clinical isolate, OD600, 24 h (AID 1089);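 further: growth of clinical yeast isolate S. cerevisiae YJM 789 seeded 1000 cells per well; test concentration not given here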; settings: S. cerevisiae YJM789 growth, higher = more signal, called active from +8 up or from −8 down
[3] = fission yeast growth modulation, primary screen, strain 972, OD600, 24 h, no modulator (AID 1090);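 further: basal condition with compound alone and no growth modifier present; test concentration not given here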; settings: S. pombe 972 growth, higher = more signal, called active from +8 up or from −8 down
[4] = S. cerevisiae growth modulation with rapamycin, primary screen, strain BY4716, OD600, 96 h (AID 1091); settings: higher = more signal, called active from +8 up or from −8 down; further: test concentration not given here
[5] = molecular target: Torsin-1A-interacting protein 2 (Homo sapiens) (UniProt Q8NFQ8); assay: LULL1 binders on small-molecule microarray, primary screen, cell lysate, human LULL1 lysate, 635/667 nm fluorescence (AID 1092); settings: hLULL1 lysate binding, 635 nm fluorescence, higher = more signal;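 further: probe is lysate of COS7 cells overexpressing human LULL1; score merges per-feature 667 nm fluorescence with signal-to-noise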
Chain of Torsin-1A-interacting protein 2 (Homo sapiens) (Q8NFQ8 whole entry, looked up): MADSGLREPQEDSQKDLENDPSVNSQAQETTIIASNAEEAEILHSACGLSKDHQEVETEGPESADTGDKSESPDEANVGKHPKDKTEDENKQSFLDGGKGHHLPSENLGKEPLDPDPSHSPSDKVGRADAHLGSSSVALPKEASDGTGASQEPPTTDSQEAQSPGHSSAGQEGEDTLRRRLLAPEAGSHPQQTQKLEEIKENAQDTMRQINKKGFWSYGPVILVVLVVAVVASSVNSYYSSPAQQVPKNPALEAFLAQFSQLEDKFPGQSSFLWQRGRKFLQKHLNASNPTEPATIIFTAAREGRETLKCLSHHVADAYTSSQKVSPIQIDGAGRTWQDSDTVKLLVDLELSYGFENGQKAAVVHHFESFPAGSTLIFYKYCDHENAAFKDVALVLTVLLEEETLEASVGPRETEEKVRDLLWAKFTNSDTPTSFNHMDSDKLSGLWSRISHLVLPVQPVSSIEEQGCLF

[6] = E. coli growth modulation, two-sided OD650, primary screen, E. coli filamentation project, strain DRC41, 24 h (AID 1093); settings: OD650, 24 h, higher = more signal, called active from +8 up or from −8 down;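 further: MC1000 strain lacking acrAB efflux and sulA so SOS filamentation is blocked; test concentration not given here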
[7] = small-molecule microarray binders of probe aLefty2, primary screen, biochemical, biotinylated probe, 635/667 nm fluorescence (AID 1094); settings: higher = more signal;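 further: score merges spot fluorescence near 667 nm with spot signal-to-noise ratio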
[8] = tested on: Noggin (protein binding on small-molecule microarray); assay: Noggin binders on small-molecule microarray, primary screen, biochemical, 635/667 nm fluorescence (AID 1095); settings: 635 nm fluorescence, higher = more signal;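 further: score merges 667 nm feature fluorescence with signal to noise over triplicate slides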
[9] = molecular target: Neurogenic locus notch homolog protein 3 (Homo sapiens) (UniProt Q9UM47); assay: NOTCH3 binders on small-molecule microarray, primary screen, biochemical, 635/667 nm fluorescence (AID 1096); settings: NOTCH3 binding, 635 nm fluorescence, higher = more signal
Chain of Neurogenic locus notch homolog protein 3 (Homo sapiens) (Q9UM47 whole entry, looked up): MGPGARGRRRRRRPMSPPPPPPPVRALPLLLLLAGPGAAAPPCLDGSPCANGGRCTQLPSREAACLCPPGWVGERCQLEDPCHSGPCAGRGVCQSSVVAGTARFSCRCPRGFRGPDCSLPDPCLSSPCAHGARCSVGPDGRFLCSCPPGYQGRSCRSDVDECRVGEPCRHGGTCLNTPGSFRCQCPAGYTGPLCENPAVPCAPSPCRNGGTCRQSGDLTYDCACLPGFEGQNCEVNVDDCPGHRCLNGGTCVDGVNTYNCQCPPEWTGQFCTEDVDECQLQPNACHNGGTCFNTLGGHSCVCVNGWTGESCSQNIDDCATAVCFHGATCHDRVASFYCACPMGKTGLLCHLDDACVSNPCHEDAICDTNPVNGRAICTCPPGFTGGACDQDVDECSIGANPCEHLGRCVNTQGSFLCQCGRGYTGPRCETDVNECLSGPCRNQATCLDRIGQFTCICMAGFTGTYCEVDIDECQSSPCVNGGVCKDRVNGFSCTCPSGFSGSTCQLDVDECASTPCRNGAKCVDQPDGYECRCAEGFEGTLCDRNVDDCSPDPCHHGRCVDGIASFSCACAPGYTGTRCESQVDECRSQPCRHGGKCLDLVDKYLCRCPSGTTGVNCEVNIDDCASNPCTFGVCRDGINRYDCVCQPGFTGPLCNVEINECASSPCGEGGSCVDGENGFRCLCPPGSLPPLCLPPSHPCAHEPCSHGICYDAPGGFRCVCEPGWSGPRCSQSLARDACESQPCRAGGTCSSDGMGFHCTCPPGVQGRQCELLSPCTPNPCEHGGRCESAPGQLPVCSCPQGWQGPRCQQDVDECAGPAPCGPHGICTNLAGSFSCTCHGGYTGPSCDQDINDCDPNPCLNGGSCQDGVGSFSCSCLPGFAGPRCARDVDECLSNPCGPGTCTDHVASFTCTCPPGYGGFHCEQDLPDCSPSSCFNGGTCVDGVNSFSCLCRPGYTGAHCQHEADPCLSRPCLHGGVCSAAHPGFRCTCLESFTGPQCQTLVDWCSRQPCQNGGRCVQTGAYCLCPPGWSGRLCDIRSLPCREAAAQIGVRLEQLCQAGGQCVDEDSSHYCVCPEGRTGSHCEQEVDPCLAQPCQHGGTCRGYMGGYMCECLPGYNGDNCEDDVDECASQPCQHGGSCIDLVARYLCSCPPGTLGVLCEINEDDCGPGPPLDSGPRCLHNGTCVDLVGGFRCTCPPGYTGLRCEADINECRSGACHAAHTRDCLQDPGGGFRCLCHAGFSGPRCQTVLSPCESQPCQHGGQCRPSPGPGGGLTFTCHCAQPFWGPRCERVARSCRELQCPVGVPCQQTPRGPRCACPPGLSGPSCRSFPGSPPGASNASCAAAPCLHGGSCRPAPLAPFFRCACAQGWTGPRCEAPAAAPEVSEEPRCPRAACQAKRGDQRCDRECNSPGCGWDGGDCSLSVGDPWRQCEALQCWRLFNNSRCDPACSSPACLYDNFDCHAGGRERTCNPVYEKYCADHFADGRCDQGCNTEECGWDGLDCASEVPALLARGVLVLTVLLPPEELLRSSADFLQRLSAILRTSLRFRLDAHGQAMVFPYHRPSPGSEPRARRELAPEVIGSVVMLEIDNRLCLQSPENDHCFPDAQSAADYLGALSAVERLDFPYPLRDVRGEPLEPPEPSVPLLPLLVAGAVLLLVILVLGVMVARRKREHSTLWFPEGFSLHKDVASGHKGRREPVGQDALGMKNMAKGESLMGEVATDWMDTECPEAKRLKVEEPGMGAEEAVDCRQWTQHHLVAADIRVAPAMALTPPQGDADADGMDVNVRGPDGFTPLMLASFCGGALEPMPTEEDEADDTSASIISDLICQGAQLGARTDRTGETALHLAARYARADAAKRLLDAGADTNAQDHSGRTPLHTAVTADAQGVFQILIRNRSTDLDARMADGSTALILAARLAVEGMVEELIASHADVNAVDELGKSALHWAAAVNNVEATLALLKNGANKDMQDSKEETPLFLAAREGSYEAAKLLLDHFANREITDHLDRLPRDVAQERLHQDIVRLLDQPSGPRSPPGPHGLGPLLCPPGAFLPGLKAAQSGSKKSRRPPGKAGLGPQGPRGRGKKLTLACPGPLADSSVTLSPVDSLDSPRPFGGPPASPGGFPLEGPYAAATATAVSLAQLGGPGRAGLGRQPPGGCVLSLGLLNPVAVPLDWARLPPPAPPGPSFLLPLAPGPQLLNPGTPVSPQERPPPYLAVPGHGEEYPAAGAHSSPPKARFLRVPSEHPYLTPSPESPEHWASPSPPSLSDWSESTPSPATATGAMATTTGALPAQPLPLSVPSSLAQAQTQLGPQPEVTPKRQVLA

[10] = small-molecule microarray binders of probe aEGFR, primary screen, biochemical, biotinylated probe, 635/667 nm fluorescence (AID 1097); settings: higher = more signal;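 further: probe is a biotinylated anti-EGFR antibody binding compounds printed on slides; score combines fluorescence near 667 nm and signal to noise of each spot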
[11] = tested on: Plasmodium falciparum Sir2 (PF13_0152, Sir2A); assay: pfSir2 binders on small-molecule microarrays, primary screen, biochemical, small-molecule microarray, 635 nm fluorescence (AID 1098); settings: small-molecule microarray binding, fluorescence 635 nm; higher = more signal;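 further: score merges spot fluorescence intensity with its signal-to-noise ratio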
[12] = small-molecule microarray binders of probe aDKK1, primary screen, biochemical, biotinylated probe, 635/667 nm fluorescence (AID 1099); settings: higher = more signal;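 further: score merges 667nm spot fluorescence with signal to noise across triplicate slides; reference of the scale not given here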
[13] = small-molecule microarray binders of probe aCHRDL2, primary screen, biochemical, biotinylated probe, 635/667 nm fluorescence (AID 1100); settings: higher = more signal
[14] = splicing luciferase reporter signal modulators, primary screen, spliceosome inhibition project, cell-based, HEK293, splice +/- reporter (AID 1101); settings: luminescence, 24 h, higher = more signal, called active from +8 up or from −8 down;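 further: HEK293 cells carrying a splicing-competent luciferase reporter gene; test concentration not given here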
[15] = molecular target: Fibroblast growth factor 10 (Homo sapiens) (UniProt O15520); assay: FGF10 binders on small-molecule microarrays, primary screen, biochemical, small-molecule microarray, 635 nm fluorescence (AID 1102); settings: FGF10 binding, fluorescence 635 nm, higher = more signal
Chain of Fibroblast growth factor 10 (Homo sapiens) (O15520 whole entry, looked up): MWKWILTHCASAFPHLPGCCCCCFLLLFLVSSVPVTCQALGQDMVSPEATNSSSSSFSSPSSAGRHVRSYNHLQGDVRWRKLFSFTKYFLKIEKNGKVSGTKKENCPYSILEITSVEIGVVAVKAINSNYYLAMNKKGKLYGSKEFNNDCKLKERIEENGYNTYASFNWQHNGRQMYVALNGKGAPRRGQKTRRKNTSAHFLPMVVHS

[16] = tested on: glycogen synthase kinase-3 (GSK3A per assay name; protocol says GSK3B); assay: GSK3 binders on small-molecule microarrays, primary screen, biochemical, small-molecule microarray, 635 nm fluorescence, GSK3A (AID 1103); settings: small-molecule microarray binding, fluorescence 635 nm; higher = more signal; further: the record names both GSK3A and GSK3B
[17] = molecular target: Epidermal growth factor receptor (Homo sapiens) (UniProt P00533); assay: EGFR binders on small-molecule microarrays, primary screen, biochemical, small-molecule microarray, 635 nm fluorescence (AID 1104); settings: EGFR binding, higher = more signal;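 further: score merges 667 nm emission intensity with spot signal to noise over triplicate slides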
Chain of Epidermal growth factor receptor (Homo sapiens) (P00533 whole entry, looked up): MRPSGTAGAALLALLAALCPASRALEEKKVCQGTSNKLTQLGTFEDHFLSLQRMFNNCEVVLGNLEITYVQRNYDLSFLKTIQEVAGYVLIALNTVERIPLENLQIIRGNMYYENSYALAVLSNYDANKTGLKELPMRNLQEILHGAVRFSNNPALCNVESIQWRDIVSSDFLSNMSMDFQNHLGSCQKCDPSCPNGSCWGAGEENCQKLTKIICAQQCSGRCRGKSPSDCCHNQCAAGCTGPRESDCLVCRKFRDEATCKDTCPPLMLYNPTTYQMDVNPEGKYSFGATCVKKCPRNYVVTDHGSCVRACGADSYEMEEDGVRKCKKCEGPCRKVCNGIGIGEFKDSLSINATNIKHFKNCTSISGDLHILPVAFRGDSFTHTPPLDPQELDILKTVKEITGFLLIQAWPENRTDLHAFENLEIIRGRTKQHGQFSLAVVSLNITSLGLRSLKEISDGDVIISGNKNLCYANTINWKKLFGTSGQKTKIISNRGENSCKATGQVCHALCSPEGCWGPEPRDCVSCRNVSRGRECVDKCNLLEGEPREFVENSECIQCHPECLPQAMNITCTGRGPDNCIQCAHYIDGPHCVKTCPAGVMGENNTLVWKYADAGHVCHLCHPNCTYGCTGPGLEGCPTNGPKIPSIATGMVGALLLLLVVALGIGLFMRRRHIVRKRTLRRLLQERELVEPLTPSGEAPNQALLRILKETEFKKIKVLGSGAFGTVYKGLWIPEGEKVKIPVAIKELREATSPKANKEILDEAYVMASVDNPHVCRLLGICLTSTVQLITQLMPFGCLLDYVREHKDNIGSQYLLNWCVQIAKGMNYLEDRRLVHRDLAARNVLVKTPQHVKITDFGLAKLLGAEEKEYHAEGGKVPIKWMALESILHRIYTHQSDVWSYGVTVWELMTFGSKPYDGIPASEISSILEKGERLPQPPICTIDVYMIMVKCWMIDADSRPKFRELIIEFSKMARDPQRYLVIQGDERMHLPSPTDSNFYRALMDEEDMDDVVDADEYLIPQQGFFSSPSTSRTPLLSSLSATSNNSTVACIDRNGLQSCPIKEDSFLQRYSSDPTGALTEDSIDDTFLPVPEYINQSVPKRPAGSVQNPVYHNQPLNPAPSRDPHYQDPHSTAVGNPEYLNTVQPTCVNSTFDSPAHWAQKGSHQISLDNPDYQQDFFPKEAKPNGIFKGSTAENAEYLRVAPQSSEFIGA

[18] = molecular target: Follistatin-related protein 3 (Homo sapiens) (UniProt O95633); assay: FSTL3 binders on small-molecule microarrays, primary screen, biochemical, small-molecule microarray, 635 nm fluorescence (AID 1105); settings: FSTL3 binding, higher = more signal;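 further: score merges emission near 667 nm and signal to noise per printed spot across three slides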
Chain of Follistatin-related protein 3 (Homo sapiens) (O95633 whole entry, looked up): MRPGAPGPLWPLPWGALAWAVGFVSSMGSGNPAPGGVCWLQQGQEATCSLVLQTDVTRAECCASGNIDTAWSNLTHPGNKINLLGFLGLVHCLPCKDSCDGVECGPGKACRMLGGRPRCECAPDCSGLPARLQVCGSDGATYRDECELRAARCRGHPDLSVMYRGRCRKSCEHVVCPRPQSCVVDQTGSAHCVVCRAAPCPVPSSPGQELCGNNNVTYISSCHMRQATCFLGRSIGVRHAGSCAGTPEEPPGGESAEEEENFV

[19] = molecular target: Dickkopf-related protein 1 (Homo sapiens) (UniProt O94907); assay: DKK1 binders on small-molecule microarrays, primary screen, biochemical, small-molecule microarray, 635 nm fluorescence scan (AID 1106); settings: DKK1 binding, higher = more signal;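 further: score merges emission near 667 nm with signal to noise over three replicate slides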
Chain of Dickkopf-related protein 1 (Homo sapiens) (O94907 whole entry, looked up): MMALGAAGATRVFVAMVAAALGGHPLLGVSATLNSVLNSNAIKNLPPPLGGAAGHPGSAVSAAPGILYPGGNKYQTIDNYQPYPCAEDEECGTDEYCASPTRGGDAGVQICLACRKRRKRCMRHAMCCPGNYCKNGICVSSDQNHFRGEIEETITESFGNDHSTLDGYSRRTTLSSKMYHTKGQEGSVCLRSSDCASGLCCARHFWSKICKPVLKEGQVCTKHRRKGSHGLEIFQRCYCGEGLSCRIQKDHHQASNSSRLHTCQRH

[20] = tested on: Inhibin beta A chain (activin A); assay: INHBA (activin A) binders on microarrays, primary screen, biochemical, small-molecule microarray, 635 nm fluorescence scan (AID 1107); settings: small-molecule microarray binding, higher = more signal;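 further: mouse activin A protein probed at 4.33 µg/mL on printed slides; score merges bound-protein fluorescence near 667 nm with spot signal-to-noise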

Structure (SMILES)	composite z-score [1]	z-score [2]	z-score [3]	z-score [4]	composite z-score [5]	z-score [6]	composite z-score [7]	composite z-score [8]	composite z-score [9]	composite z-score [10]	composite z-score [11]	composite z-score [12]	composite z-score [13]	z-score [14]	composite z-score [15]	composite z-score [16]	composite z-score [17]	composite z-score [18]	composite z-score [19]	composite z-score [20]
COC(=O)[C@H](C)NC(=O)[C@@H](C)CO	1.46	0.0198 (inactive)	-0.0164 (inactive)	0.669 (inactive)	1.68	-0.8 (inactive)	-0.0607	0.67	1.07	-0.0578	0.241	0.0939	-0.469	0.364 (inactive)	0.572	0.844	0.499	0.258	0.338	-0.776
CC(C)=NOCc1cccc(-c2cc(-c3ccccc3)no2)c1	1.27	-0.366 (inactive)	-21 (active)	-0.442 (inactive)	1.18	0.533 (inactive)	-0.0375	0.7	0.881	0.161	0.379	-0.208	-0.609	0.342 (inactive)	0.637	0.787	-0.137	0.597	0.494	-0.21
CCN1C(=O)[C@H]2[C@H]3[C@H](O)[C@H](O)CC(=NOC[C@@H](C)[C@H](OCc4ccccc4)C(C)C)[C@@H]3CC[C@H]2C1=O	0.607	-1.05 (inactive)	-4.13 (inactive)	-0.673 (inactive)	0.8	0.568 (inactive)	-0.145	0.355	0.457	-0.0936	1.16	-0.035	-0.171	0.879 (inactive)	0.405	0.254	0.108	0.284	0.132	0.359
COC(=O)CC=C[C@H](C)[C@H](CO)NS(=O)(=O)c1ccc(C)cc1	0.562	-0.0524 (inactive)	-0.256 (inactive)	-0.142 (inactive)	0.368	-0.518 (inactive)	-0.243	0.504	0.506	-0.0953	0.227	-0.397	-0.707	0.636 (inactive)	0.62	0.252	0.573	0.48	0.987	-0.273
CO[C@H]1COC(=O)[C@@H]2CCCN2C(=O)CC=C[C@@H](C)[C@H](OC)COC(=O)CC=C[C@@H]1C	1.54	-1.94 (inactive)	-1.32 (inactive)	-0.611 (inactive)	-0.361	-0.323 (inactive)	-0.0208	1.48	0.991	0.34	0.401	-0.569	-1.28	-0.555 (inactive)	1.09	1.06	1.64	1.47	1.63	1.5
CCOC(=O)[C@H](CC(C)C)NC(=O)CCC1CC(OC(=O)NCc2cccc3ccccc23)CC2(CCCC(COC(=O)NCCN3CCOCC3)O2)O1 (stereo not given in full)	1.57	-1.26 (inactive)	0.557 (inactive)	-1.04 (inactive)	2.36	-0.737 (inactive)	-0.173	0.344	1.11	-0.0828	0.608	-0.265	-0.668	-0.746 (inactive)	0.763	1.28	0.416	0.707	0.652	0.209
COC(=O)C1(C)C=C2C(=C(c3ccccc3)C(=O)C2C)CN1 (stereo not given)	-0.722	-0.269 (inactive)	0.14 (inactive)	0.654 (inactive)	0.517	-0.269 (inactive)	0.498	-1.44	-0.904	0.0003	0.537	1.14	1.22	1.21 (inactive)	-0.174	-0.824	-0.709	-1.29	-1.16	1.45
CCCCCN1CC=CC23O[C@@H]4C=CCOC(=O)[C@@H]4[C@H]2C(=O)N(C(CO)C(C)C)[C@@H]3C1=O (stereo not given in full)	-0.266	0.403 (inactive)	0.195 (inactive)	0.972 (inactive)	-1.52	0.869 (inactive)	-0.166	-0.433	0.247	-0.234	0.745	-0.183	0.0134	0.253 (inactive)	-0.512	-0.786	-1.07	-0.472	-0.426	0.712
C[C@@H]1C=CCC(=O)OC[C@H](C)C(=O)N2CCC[C@H]2C(=O)OC1	1.54	-0.407 (inactive)	0.334 (inactive)	0.356 (inactive)	0.0414	0.325 (inactive)	-0.0971	1.7	0.677	0.228	1.12	-0.457	-0.769	-0.479 (inactive)	0.825	1.21	1.26	0.829	2.21	-1.04
C=COC[C@H]1CN2[C@@H](CC[C@@H](C)[C@@H]2c2ccc(Br)cc2)C(=O)O1	1.4	-2.69 (inactive)	-4.68 (inactive)	-1.52 (inactive)	1.99	-0.0786 (inactive)	-0.155	0.372	0.521	0.0402	0.729	-0.41	-0.601	-1.09 (inactive)	0.273	0.665	0.498	0.694	0.928	0.611
